# High-throughput results (PubChem BioAssay)
# An excerpt weighted towards active compounds, which were near 6.8% of everything screened.
# C diff growth: blocks growth of Clostridium difficile; Clostridium difficile clinical isolate growth, OD600, 24 h; hits give low values; hit rate 0.25% among 86,000; growth activity, negative = inhibition, % at 16 µg/mL (by protocol);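 active means mean growth activity at or below -80% and every replicate also at or below -80%; inconclusive means mean at or below -80% but some replicate above -80%; inactive means mean growth activity above -80%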
# T cruzi growth-1: inhibitors of T. cruzi proliferation. T. cruzi beta-gal in NIH3T3, GalScreen luminescence, 90 h. inhibition, % at 8.34 µM. hit rate 5.9% among 77,000;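 active means mean inhibition above about 93%, with at least 55% of replicates each passing it, limit read from the data, passing the limit was not always enough; inconclusive means only one of those two conditions holds; inactive means neither condition holds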
# Pf Dd2 inh: P. falciparum Dd2 growth inhibition; SYBR Green, 72 h; hits give low values; activity change, % at 10 µM; hit rate 2.3% among 94,000; in the data active means activity change below about -80%; inconclusive means no clear call, values can overlap the other calls
# T cruzi growth-2: Trypanosoma cruzi proliferation inhibition | T. cruzi beta-gal in NIH3T3, GalScreen luminescence, 90 h | inhibition, % at 8.35 µM | shares compounds with T cruzi growth-1 | hit rate 72% among 5,600;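 active means mean replicate inhibition above about 95% and at least 55% of replicates individually reaching it, limit read from the data; inconclusive means only one of the two criteria is met; inactive means neither criterion is met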
# T cruzi growth-3: blocks T. cruzi growth in NIH3T3 host cells; shares compounds with T cruzi growth-1; T. cruzi beta-gal in NIH3T3, GalScreen luminescence, 90 h; AID 651740; hit rate 21% among 5,600; inhibition, % at 2.09 µM;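 active means mean inhibition above about 95%, with at least 55% of replicates also reaching it, limit read from the data; inconclusive means meets just one of the two conditions; inactive means meets neither condition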
# 3T3 cytotox: kills mouse NIH/3T3 fibroblasts | shares compounds with T cruzi growth-1 | NIH/3T3 viability, CellTiter-Glo ATP luminescence, 90 h | cytotoxicity (signal decrease), % at 8.35 µM | hit rate 14% among 5,600;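 active means mean signal decrease across replicates above about 35% based on untreated-well scatter, with enough replicates individually passing, limit read from the data; inconclusive means no rule stated though some were filed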
# 3T3 cytotox 2: NIH/3T3 (mouse) viability loss; inhibition, % at 24.9 µM; AID 651744; NIH/3T3 viability, CellTiter-Glo ATP luminescence, 90 h; shares compounds with T cruzi growth-1; hit rate 56% among 5,600;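 active means mean loss of cell viability signal at or above a set limit, and enough replicates individually reaching it; inconclusive means meets only the mean limit or only the replicate share; inactive means meets neither condition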
# A number is an active result; i = inactive; ? = inconclusive; nt = no result shown; + = active, no number.
SMILES,C diff growth,T cruzi growth-1,Pf Dd2 inh,T cruzi growth-2,T cruzi growth-3,3T3 cytotox,3T3 cytotox 2
C[C@H]1CN([C@@H](C)CO)S(=O)(=O)c2ccc(/C=C/c3ccccc3)cc2O[C@H]1CN(C)Cc1ccccc1,i,110.0,i,97.0,113.2,i,103.1
CC(C)CC#Cc1ccc2c(c1)O[C@@H](CN(C)C(=O)C1CCC1)[C@H](C)CN([C@@H](C)CO)S2(=O)=O,i,105.9,i,96.5,104.1,i,41.9
O=C(Cc1ccccc1)N1CC[C@@H]2[C@H]1c1cc(-c3ccc(F)cc3)ccc1N[C@@H]2CO,i,i,i,nt,nt,nt,nt
COCCNC(=O)C[C@H]1C=C[C@H](NC(=O)NC2CCCCC2)[C@H](CO)O1,i,nt,i,nt,nt,nt,nt
CO[C@H]1CN(C)C(=O)c2cc(NC(=O)C3CCCC3)ccc2OC[C@H](C)N(C)C[C@H]1C,nt,i,nt,nt,nt,nt,nt
O=C(Nc1cc(Cl)cc(Cl)c1)N[C@H]1CC[C@H](CCNS(=O)(=O)c2cccc(F)c2)O[C@H]1CO,i,176.4,i,104.4,i,i,56.6
C[C@H](CO)N1C[C@H](C)[C@H](CN(C)C(=O)Nc2ccc(C(F)(F)F)cc2)Oc2c(cccc2N(C)C)C1=O,i,96,i,i,i,i,i
Cc1ccc(S(=O)(=O)N2CC[C@@H]3[C@H]2c2cc(-c4cccc(C#N)c4)ccc2N(C)[C@H]3CO)cc1,i,?,i,104,100,44,42
O=C(C[C@H]1CC[C@@H](NC(=O)c2cccc(F)c2)[C@@H](CO)O1)NCCN1CCCC1,nt,i,i,nt,nt,nt,nt
C[C@@H]1CN([C@@H](C)CO)C(=O)c2cc(NC(=O)Cc3ccccc3)ccc2O[C@@H](C)CCCCO[C@H]1CN(C)C(=O)C1CCCCC1,i,i,i,nt,nt,nt,nt
C[C@H](CO)N1C[C@H](C)[C@@H](CN(C)S(=O)(=O)c2ccc(Cl)cc2)OCCCC[C@H](C)Oc2ccc(NC(=O)Nc3ccc4c(c3)OCO4)cc2C1=O,i,106.4,i,113.6,104.0,i,i
CC(=O)N1[C@@H](CO)[C@H](c2ccccc2)C12CN(C(=O)c1ccc3c(c1)OCO3)C2,i,nt,i,nt,nt,nt,nt
COCC(=O)N1CC2(CCN(Cc3nccs3)CC2)c2c(n(C)c3cc(OC)ccc23)[C@H]1CO,i,nt,i,nt,nt,nt,nt
Cc1ccc(S(=O)(=O)N(C)C[C@H]2OCCCC[C@@H](C)Oc3ccc(NS(=O)(=O)c4ccc(Cl)cc4)cc3C(=O)N([C@@H](C)CO)C[C@H]2C)cc1,i,?,i,102.5,116.1,i,i
C/C=C/c1ccc([C@@H]2[C@@H](C#N)N(S(=O)(=O)c3cccc(F)c3)[C@@H]2CO)cc1,i,107,i,i,i,i,25
Cc1ccccc1S(=O)(=O)N[C@@H]1CC[C@H](CCn2cc(Cc3ccccc3)nn2)O[C@@H]1CO,i,i,i,nt,nt,nt,nt
CCCC#Cc1ccc2c(c1)O[C@@H](CN(C)C(=O)Nc1ccc(OC)cc1)[C@@H](C)CN([C@H](C)CO)S2(=O)=O,i,104,i,112,i,i,i
CCNC(=O)[C@@H]1[C@@H](CO)[C@@H]2Cn3c(cccc3=O)[C@@H]2N1CC1CCCCC1,nt,+,nt,i,i,i,i
C/C=C/c1ccc2c(c1)O[C@H](CN(C)Cc1ccncc1)[C@@H](C)CN([C@@H](C)CO)S2(=O)=O,i,108.6,i,108.7,101.6,i,28.5
C[C@H](CO)N1C[C@H](C)[C@H](CN(C)Cc2ccc3c(c2)OCO3)OCCCC[C@H](C)Oc2ccc(NC(=O)Nc3ccc(C(F)(F)F)cc3)cc2C1=O,i,?,i,104,113,124,104
O=C(C[C@@H]1C=C[C@H](NC(=O)Nc2ccccc2)[C@@H](CO)O1)NCc1cccc(F)c1,i,?,i,i,i,i,i
CCC(=O)N1C[C@H](C)[C@@H](OC)CN(C)C(=O)c2cc(NC(=O)c3ccc(F)cc3)ccc2OC[C@@H]1C,nt,i,i,nt,nt,nt,nt
CN(C)CC(=O)Nc1ccc2c(c1)[C@@H]1C[C@H](CC(=O)NCCc3ccccc3)O[C@H](CO)[C@@H]1O2,i,nt,i,nt,nt,nt,nt
CC(C)C#Cc1ccc([C@@H]2[C@@H](CO)N3CCCCN(C(=O)NC(C)C)C[C@@H]23)cc1,i,i,i,nt,nt,nt,nt
